The results in this text go back to PubChem BioAssay (NCI).

Test systems include HCT-15 colon; HT29 colon; SNB-75 CNS; SNB-19 CNS; U251 CNS; PC-3 prostate; SK-MEL-5 melanoma; UACC-62 melanoma; LOX IMVI melanoma; SK-MEL-28 melanoma; SK-MEL-2 melanoma; EKVX NSCLC; SN12C renal; UO-31 renal; TK-10 renal; ACHN renal; MOLT-4 leukemia; SR leukemia; A498 renal; CCRF-CEM leukemia.
Experiment in all cases: NCI-60 one-dose screen, 48 h (100 = growth as untreated, 0 = no growth, -100 = all killed)
Holding throughout (settings): 10 µM unless noted

Compounds without any hit were thinned out: in the full panel of roughly 83,000, 20% have a hit.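 Single-dose data. Exposure time 48 hours. Values below 10 considered active.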 Unmarked numbers belong to inactive results. The source made the active and inactive calls.

Regarding `NS(=O)(=O)c1ccc(C2C3=C(CCCC3=O)OC3=C2C(=O)c2ccccc2C3=O)cc1` (stereo not drawn), the growth in the assay on HCT-15 colon is 2.23% (active); with HT29 colon, -29.3% (active); in the assay with SNB-75 CNS, -99.5% (active); with SNB-19 CNS it was -1.37% (active); with U251 CNS, -86.7% (active); with PC-3 prostate, -1.42% (active). For the same molecule, the growth in the assay on SK-MEL-5 melanoma was -95.3% (active); in the assay with UACC-62 melanoma, -59.7% (active); with LOX IMVI melanoma it was -72.7% (active); in the assay on SK-MEL-28 melanoma, -57.5% (active); with SK-MEL-2 melanoma it was -74% (active); with EKVX NSCLC it was -55.4% (active). The growth is -52.7% (active) in the assay with SN12C renal; -21.6% (active) in the assay with UO-31 renal; -92.6% (active) in the assay on TK-10 renal; -78.9% (active) with ACHN renal; -54.6% (active) with MOLT-4 leukemia; -19.9% (active) in the assay with SR leukemia.

Take `Cc1ccc(CS/C(=C\c2ccc([N+](=O)[O-])cc2)C(=O)c2ccc(F)cc2)cc1`: the growth is -6.39% (active) in the assay with HCT-15 colon; -20.1% (active) in the assay with HT29 colon; 79.8% in the assay on SNB-75 CNS; 34.6% in the assay with SNB-19 CNS; -20.4% (active) with U251 CNS; 40.9% in the assay on PC-3 prostate. In addition, the growth is 62.7% in the assay on SK-MEL-5 melanoma; 30.9% in the assay on UACC-62 melanoma; -4.93% (active) with LOX IMVI melanoma; 93.5% in the assay on SK-MEL-28 melanoma; 74.5% in the assay with SK-MEL-2 melanoma; 64% in the assay with EKVX NSCLC. Further, the growth with SN12C renal is 45.9%; in the assay with UO-31 renal, 46.7%; in the assay with ACHN renal, 60.1%; in the assay with A498 renal, 89.4%; in the assay with CCRF-CEM leukemia, 5.04% (active); in the assay on MOLT-4 leukemia it was 3.17% (active). In addition, the growth in the assay with SR leukemia is 0.11% (active).

Regarding `C=C(C)[C@@H]1CC[C@]2(C(=O)OCCCC[P+](c3ccccc3)(c3ccccc3)c3ccccc3)CC[C@]3(C)[C@H](CC[C@@H]4[C@@]5(C)CC[C@H](OC(=O)C(Cl)Cl)C(C)(C)[C@@H]5CC[C@]43C)[C@@H]12`, the growth with HCT-15 colon is -8.59% (active); with HT29 colon, 3% (active); with SNB-75 CNS, -46.6% (active); with SNB-19 CNS, 11%; in the assay with U251 CNS it was -37.1% (active); with PC-3 prostate it was -26.2% (active). In addition, the growth with SK-MEL-5 melanoma was -99.4% (active); with UACC-62 melanoma, -43.2% (active); in the assay on LOX IMVI melanoma, -93.7% (active); in the assay on SK-MEL-28 melanoma, -63.4% (active); in the assay on SK-MEL-2 melanoma, -67.5% (active); with EKVX NSCLC, -13.3% (active). The growth was -62.2% (active) in the assay with SN12C renal; -51% (active) in the assay on UO-31 renal; -36.2% (active) with TK-10 renal; -39.6% (active) with ACHN renal; 0.798% (active) in the assay on CCRF-CEM leukemia; -45% (active) with MOLT-4 leukemia. Besides, in the assay on SR leukemia, the growth was -34% (active).

Regarding `O=C1Nc2ccccc2C12C=C(c1ccccc1)Nc1c2c(-c2ccccc2)nn1-c1ccccc1` (stereo not drawn), the growth in the assay on HCT-15 colon was 53.4%; in the assay with HT29 colon, 46.1%; with SNB-75 CNS, 71%; in the assay on SNB-19 CNS, 64.3%; in the assay with U251 CNS, 41.6%; in the assay on PC-3 prostate it was 32.2%. For the same molecule, the growth was 68.4% in the assay with SK-MEL-5 melanoma; 91.9% with UACC-62 melanoma; 65.2% with LOX IMVI melanoma; 82.2% in the assay on SK-MEL-28 melanoma; 80.1% in the assay with SK-MEL-2 melanoma; 53.2% with EKVX NSCLC. Moreover, the growth in the assay on SN12C renal is 76.5%; in the assay with UO-31 renal, 62.9%; in the assay on TK-10 renal, 87.8%; in the assay on ACHN renal, 60.4%; with MOLT-4 leukemia it was 16.4%; in the assay with SR leukemia, 38%.

For `Nc1c(C(=O)Nc2cccc3ccccc23)sc2nc3c(cc12)CCCCCC3`, the growth in the assay on HCT-15 colon is 24.6%; with HT29 colon it was 0.156% (active); with SNB-75 CNS, 10.6%; in the assay on SNB-19 CNS, 27.8%; in the assay with U251 CNS, 14.4%; in the assay with PC-3 prostate, 35.1%. The growth in the assay on SK-MEL-5 melanoma is 45.6%; with UACC-62 melanoma, 32.4%; with LOX IMVI melanoma it was 49.1%; in the assay with SK-MEL-28 melanoma, 65.8%; with SK-MEL-2 melanoma, 5.93% (active); with EKVX NSCLC it was 41.6%. Besides, the growth is 46% in the assay with SN12C renal; 55% in the assay on UO-31 renal; 57.4% in the assay on ACHN renal; -4.7% (active) in the assay with A498 renal; 11.2% in the assay on CCRF-CEM leukemia; 21% in the assay with MOLT-4 leukemia. Besides, in the assay on SR leukemia, the growth was 19.1%.

Regarding `Cc1c(Cl)cccc1NC(=O)c1sc2nc3c(cc2c1N)CCCCCC3`, the growth in the assay on HCT-15 colon was 24.1%; in the assay on HT29 colon, -10.3% (active); with SNB-75 CNS, -6.81% (active); in the assay on SNB-19 CNS it was 29.1%; in the assay on U251 CNS, 15.7%; with PC-3 prostate it was 32.9%. The growth was 28.7% with SK-MEL-5 melanoma; 32% in the assay on UACC-62 melanoma; 40.8% in the assay with LOX IMVI melanoma; 58.7% in the assay on SK-MEL-28 melanoma; 11.8% in the assay with SK-MEL-2 melanoma; 39.8% in the assay on EKVX NSCLC. Further, the growth in the assay on SN12C renal was 42.4%; with UO-31 renal, 55.4%; in the assay on ACHN renal, 41.8%; with A498 renal, -9.95% (active); in the assay with CCRF-CEM leukemia it was 10.9%; with MOLT-4 leukemia, 17.3%. The growth in the assay on SR leukemia was 16%.

As to `Cc1nccc2c3ccc(OCc4cn(-c5ccc(Br)cc5)nn4)cc3n(CC(C)C)c12`, the growth is 36.4% with HCT-15 colon; 4.32% (active) in the assay on HT29 colon; 89.5% in the assay with SNB-75 CNS; 59.6% in the assay with SNB-19 CNS; 36.9% with U251 CNS; 30.7% with PC-3 prostate. Also, the growth in the assay on SK-MEL-5 melanoma is 13.1%; in the assay on UACC-62 melanoma, 38.4%; with LOX IMVI melanoma it was 52.2%; with SK-MEL-28 melanoma it was 67.2%; with SK-MEL-2 melanoma it was 53%; in the assay on EKVX NSCLC, 59.5%. Moreover, the growth in the assay on SN12C renal was 61.5%; with ACHN renal it was 61.9%; with CCRF-CEM leukemia, 35.1%; with MOLT-4 leukemia it was 2.93% (active); in the assay with SR leukemia, -13.9% (active).

As for `C[C@H]1[C@H](C)CC[C@]2(C(=O)OCCCC[P+](c3ccccc3)(c3ccccc3)c3ccccc3)CC[C@]3(C)C(=CC[C@@H]4[C@@]5(C)CC[C@H](OC(=O)C(Cl)Cl)C(C)(C)[C@@H]5CC[C@]43C)[C@H]12`, the growth in the assay on HCT-15 colon is -68.8% (active); with HT29 colon, -55.5% (active); in the assay on SNB-75 CNS, -24.5% (active); with SNB-19 CNS, -56.1% (active); with U251 CNS, -88.6% (active); in the assay on PC-3 prostate, -60.8% (active). In addition, the growth with SK-MEL-5 melanoma was -100% (active); in the assay on UACC-62 melanoma, -67.8% (active); with LOX IMVI melanoma, -99.6% (active); in the assay on SK-MEL-28 melanoma, -77.4% (active); in the assay on SK-MEL-2 melanoma, -63.8% (active); in the assay on EKVX NSCLC it was -35.4% (active). Besides, the growth is -81% (active) with SN12C renal; -76.8% (active) with TK-10 renal; -79.6% (active) with ACHN renal; -82% (active) with A498 renal; -16.6% (active) with CCRF-CEM leukemia; -49.8% (active) in the assay on MOLT-4 leukemia. Further, the growth in the assay with SR leukemia is -49.4% (active).
